Most compounds without a hit are left out; they make up all but 4.1% or so of the library.
GDH-TPI inh – counter-screen for M. tuberculosis FBA inhibitors: GDH-TPI coupled enzymes; 360,000 tested, 1.2% active; inhibition, % at 4.8 µM; GDH-TPI coupled enzyme counterscreen, NADH absorbance; in the data active = inhibition above about 30%;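 also: 0% = DMSO wells and 100% = wells lacking the enzyme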
Rv3671c protease – inhibits the M. tuberculosis serine protease Rv3671c; 320,000 tested, 0.048% active; inhibition, % at 5.96 µM; P9WHR9; AID 2606; in the data active = inhibition above about 38%;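 also: extracellular domain of Rv3671c used as enzyme; 0% = enzyme with DMSO and 100% = no enzyme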
RecA splice inh – Mtb RecA intein splicing inhibition; P9WHJ3; cell-free RecA intein splicing, fluorescence; inhibition, % (no concentration beside the values); 290,000 tested, 0.75% active; AID 2221; in the data active = inhibition above about 30%;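 also: 0% = vehicle wells and 100% = reference inhibitor control wells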
Target sequence (P9WHJ3 whole entry, looked up, canonical isoform): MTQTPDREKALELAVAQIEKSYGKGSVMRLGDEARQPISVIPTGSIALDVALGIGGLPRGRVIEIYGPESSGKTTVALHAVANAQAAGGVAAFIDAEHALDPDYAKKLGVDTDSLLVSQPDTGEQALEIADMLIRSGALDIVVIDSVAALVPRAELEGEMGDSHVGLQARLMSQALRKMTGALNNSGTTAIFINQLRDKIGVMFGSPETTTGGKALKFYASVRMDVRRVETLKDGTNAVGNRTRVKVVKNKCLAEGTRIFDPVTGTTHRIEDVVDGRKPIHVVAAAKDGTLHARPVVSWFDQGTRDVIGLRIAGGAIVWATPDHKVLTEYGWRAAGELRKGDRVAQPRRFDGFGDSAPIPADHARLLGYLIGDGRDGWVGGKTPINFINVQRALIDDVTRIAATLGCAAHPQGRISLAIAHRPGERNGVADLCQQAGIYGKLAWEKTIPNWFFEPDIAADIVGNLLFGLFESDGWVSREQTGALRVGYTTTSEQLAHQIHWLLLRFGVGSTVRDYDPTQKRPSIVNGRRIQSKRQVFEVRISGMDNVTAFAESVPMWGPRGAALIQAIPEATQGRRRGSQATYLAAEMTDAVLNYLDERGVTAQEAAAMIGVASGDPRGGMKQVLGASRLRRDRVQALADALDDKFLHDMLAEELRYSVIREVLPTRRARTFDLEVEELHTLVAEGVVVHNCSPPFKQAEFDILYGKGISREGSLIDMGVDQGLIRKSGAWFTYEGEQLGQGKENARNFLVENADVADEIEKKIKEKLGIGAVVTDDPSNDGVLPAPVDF
Mtb FBA inh – Mtb fructose-bisphosphate aldolase inhibition; purified M. tuberculosis FBA, fluorescence read-out; inhibition, % at 1 µM; 360,000 tested, 2.3% active; AID 588726; in the data active = inhibition above about 27%;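 also: 0% = vehicle and 100% = reference inhibitor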
UGM FP inh – Mtb UDP-galactopyranose mutase inhibition; P9WIQ1; purified UGM, fluorescence polarization probe displacement; inhibition, % at 10 µM; 320,000 tested, 0.06% active; AID 504406; in the data active = inhibition above about 10%, passing the limit was not always enough
BH1578 lux ind – inducers of Vibrio cholerae quorum light production without autoinducers; V. cholerae BH1578 lux reporter, luminescence, 6 h; 350,000 tested, 0.16% active; activation, % at 18.7 µM; in the data active = activation mostly above about 9.7%, no sharp cut-off
Active calls of the source: *; i = inactive; / = no result given; + = active, no number.

SMILES | GDH-TPI inh | Rv3671c protease | RecA splice inh | Mtb FBA inh | UGM FP inh | BH1578 lux ind
COc1ccc(-c2nc(C#N)c(NCCCN3CCOCC3)o2)cc1 | 11 | -4 | 0 | 149* | 0 | 0
COC(=O)C(C)SC1=N/C(=C/c2ccc(-n3cncn3)cc2)C(=O)N1 (centres undefined) | 43* | 5 | 1 | 0 | -1 | 0
Cc1ccc2nc(-c3ccc(NC(=O)COC(=O)c4ccc(Br)o4)cc3)sc2c1 | 25 | -15 | / | 21 | -3 | 0
CC1CCc2c(ccc3ccccc23)C1=O (centres undefined) | 16 | / | / | 6 | / | i
Cc1cc(/C=N\NC(=O)COc2cccc3cccnc23)c(C)n1-c1ccc(Br)cc1 | 15 | -10 | 0 | -1 | -6 | i
O=C(NCc1cc(Cl)cc(Cl)c1)c1ccc2nc(COCCO)[nH]c2c1 | 11 | / | / | 6 | / | i
Cc1ccccc1OCC(=O)N(Cc1ccco1)c1c(N)n(Cc2ccccc2)c(=O)[nH]c1=O | -3 | -4 | / | -1 | -1 | i
CCOc1ccc(-n2c(N)c(C(=O)NCc3ccco3)c3nc4ccccc4nc32)cc1 | 18 | -8 | -26 | 52* | 4 | 0
O=C(c1cccc(NS(=O)(=O)c2cccc([N+](=O)[O-])c2)c1)N1CCOCC1 | 4 | -7 | 2 | 156* | -1 | 0
Cc1ccc(NC(=O)CCNC(=O)c2ccc([N+](=O)[O-])cc2)cc1C | 8 | / | -1 | -1 | -1 | 1
O=C1NCCCc2c1oc1cc(Br)c(O)c(Br)c21 | 21 | 6 | -13 | -1 | -1 | 0
Cc1c(C(=O)O)cccc1-n1c(C)cc(/C=N/NC(=O)c2cc3ccccc3o2)c1C | 39* | -12 | -3 | 0 | 3 | i
CC12CN3CCN(CC(C3)/C1=N\N=C1/C3CN4CCN(C3)CC1(C)C4)C2 | 6 | -6 | 0 | 113* | -2 | i
CC1CN(C(=O)CCC(=O)NCCCN2C(C)CCCC2C)c2ccccc2O1 (centres undefined) | 11 | 2 | 2 | 2 | 2 | i
COc1ccc(-c2csc(C(O)c3ccc(F)cc3)n2)cc1OC (centres undefined) | -12 | / | / | 0 | / | -1
CCc1cccc(CC)c1NC(=O)C1CSC2(C)CCC(=O)N12 (centres undefined) | -10 | -1 | 0 | 1 | 1 | -4
O=c1c2ccccc2nc2n1CCC2 | 10 | 7 | 51* | -2 | 3 | -7
O=C(O)c1cccc(-c2ccc(/C=N/n3cnnc3)o2)c1 | 35* | 0 | -4 | 19 | 5 | 0
CCN(CC)c1ccc(C(=O)OCC(=O)NC(C)(C)C)cc1 | 57* | 4 | 0 | -2 | 0 | -1
O=C(N/N=C/c1sc(=O)[nH]c1-[n+]1ccccc1)c1ccccc1[O-] | 55* | 3 | 0 | -5 | 1 | 0
COCCNc1oc(-c2ccc(C)cc2)nc1C#N | 23 | 0 | -1 | 200* | 0 | 0
Oc1ccccc1-c1cnc2cccnn12 | 15 | / | / | -1 | / | -1
CCN(CC)c1ccc(/C=N/NC(=O)OC)c(O)c1 | 43* | -1 | -9 | 4 | 2 | -1
CCN1CCN(c2ncc(C(=O)Nc3ccccc3C(=O)OC)c3ccccc23)CC1 | 31* | 9 | 2 | 9 | 1 | i
O=S(=O)(Nc1ccccc1F)c1cccc(NC(=S)NCCN2CCOCC2)c1 | 0 | 5 | / | 2 | 3 | i
SMILES | GDH-TPI inh | Rv3671c protease | RecA splice inh | Mtb FBA inh | UGM FP inh | BH1578 lux ind
COc1ccc(-c2c(C#Cc3ccsc3)c3cc(-c4ccc5[nH]ccc5c4)ccc3n2C)cc1 | 47* | 1 | / | 18 | 0 | -1
O=C1NC(=O)C(=Cc2ccco2)S1 | 38* | / | / | 1 | / | -1
C=CCNc1oc(-c2cccc(Cl)c2)nc1C#N | -12 | 6 | / | 3 | -1 | 1
CCC1(CC)Cc2ccccc2-c2nc(-c3ccccc3)oc(=O)c21 | 2 | -7 | 5 | 3 | -2 | 32*
COc1cc(CN2CCC(C(=O)NC(c3ccc(-c4ccccc4)cc3)c3cnccn3)CC2)cc(OC)c1 (centres undefined) | -2 | / | / | -4 | / | i
CCOC(=O)N1CCC(NC(=O)CC2C(=O)NCCN2Cc2ccccc2F)CC1 (centres undefined) | -14 | 9 | 2 | -1 | 2 | 0
COc1cc(/C=C2\SC(=O)NC2=O)ccc1OCC(=O)N1CCOCC1 | 37* | -4 | / | 2 | 1 | -3
O=C(c1cccc(-c2cncc3nccn23)c1)N1CCOCC1 | 8 | / | / | + | / | 0
COc1ccc(CN2C[C@@H](CO)O[C@@H](n3cnc4c(N(C)C)ncnc43)C2)cc1 | 4 | / | / | 2 | / | 1
CC(=O)Nc1ccc(CN2C(=O)C(C)(C)ON=C2c2ccc(NC(C)=O)cc2)cc1 | -1 | / | / | -1 | / | 0
COc1ccccc1N1CCN(C2CCCN(C(=O)c3oc(C)cc3C)C2)CC1 (centres undefined) | 1 | -9 | / | 2 | -1 | i
COc1ccc(C/C(O)=C(\C#N)c2nc3ccccc3s2)cc1 | 46* | -2 | -2 | -3 | 0 | -4
O=C(O)c1cc(-c2ccc(Cl)s2)nc2ccccc12 | 8 | -1 | -8 | 159* | 3 | 1
O=c1[nH]c(-[n+]2ccccc2)c(/C=N/N=C(\[O-])c2ccccc2)s1 | 57* | 1 | 3 | -10 | 1 | 0
CCOC(=O)C1Cn2c(nc3c(c2=O)C(C)(C)Cc2ccccc2-3)S1 (centres undefined) | 2 | -4 | 1 | 8 | 1 | /
Cc1ccc(/C=C/C(=O)OCn2nnc3ccccc3c2=O)o1 | 34* | -7 | -3 | 1 | 1 | 0
CCNC(=O)C1(C)CCN(C(=O)c2ccc(OC)cc2)C1 (centres undefined) | 5 | / | / | 0 | / | 0
Cc1c(/C=N/NC(=O)COc2ccccc2[N+](=O)[O-])c2ccccc2n1C | 34* | -2 | -1 | -4 | 0 | 0
COc1cc(/C=C2\NC(=O)NC2=O)cc(Br)c1OC | 32* | 5 | -1 | -2 | -2 | i
COc1ccc(Cl)cc1-n1c(=S)sc2c(=O)[nH]c(SCC(=O)NCC3CCCO3)nc21 (centres undefined) | 38* | -8 | / | 0 | 1 | 0
C/C(=N\Nc1nccnc1Cl)c1ccc(Cl)c(Cl)c1 | 41* | 2 | -1 | -2 | -1 | 0
CC(C)(C)OC(=O)COc1cc(O)c2c(=O)cc(-c3ccccc3)oc2c1 | 6 | -7 | -3 | 5 | 3 | 0
CCCCn1c(NC(=O)c2ccccc2Cl)c(C#N)c2nc3ccccc3nc21 | 4 | -213 | 27 | 26 | 1 | i
Cc1cc(OCC(=O)N2CCC(C(N)=O)CC2)c2c(C)c(C)c(=O)oc2c1 | -7 | -10 | 11 | 7 | 0 | -1
Cc1c(/C=N/NC(=O)c2cc(Br)ccc2O)c(=O)n(C)c(=O)n1C | 31* | -2 | -3 | 0 | 0 | i
